Screening results (PubChem BioAssay)
A selection: hits, their analogues and other compounds. The true share with any hit is near 10%.
SW480 rerep: DNA re-replication induction in SW480 cells; SW480 DNA re-replication, Hoechst DNA content imaging, 48 h; Potency, µM (doses to about 46.1 µM), actives largely listed as activators; 1.8% of 340,000 active; also: nearly all actives have a fitted effect of over 55% in size
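Hoechst fluorescence of nuclei (405 nm excitation, 500-530 nm emission) measured by plate-scanning imager after 48 hr compound exposure at 37 C; re-replication scored as increased number of nuclei with elevated intensity.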
MCF10A rerep: DNA re-replication induction in MCF 10a cells; MCF 10A DNA re-replication, Hoechst nuclear intensity, 48 h; Potency, µM (highest dose often 46.1 µM), usual class: activators; 2.9% of 350,000 active; also: nearly all actives have a fitted effect of over 50% in size
RORgamma inh: blocks mouse ROR gamma transcriptional activity; P51450; Drosophila S2 Gal4-RORgamma UAS-luciferase reporter, 20 h; Potency, µM (series often up to 53.6 µM), actives largely listed as inhibitors; 5.4% of 310,000 active; also: nearly all actives have a fitted effect of over 60% in size
Target sequence (P51450 whole entry, looked up, the tested form may be a part): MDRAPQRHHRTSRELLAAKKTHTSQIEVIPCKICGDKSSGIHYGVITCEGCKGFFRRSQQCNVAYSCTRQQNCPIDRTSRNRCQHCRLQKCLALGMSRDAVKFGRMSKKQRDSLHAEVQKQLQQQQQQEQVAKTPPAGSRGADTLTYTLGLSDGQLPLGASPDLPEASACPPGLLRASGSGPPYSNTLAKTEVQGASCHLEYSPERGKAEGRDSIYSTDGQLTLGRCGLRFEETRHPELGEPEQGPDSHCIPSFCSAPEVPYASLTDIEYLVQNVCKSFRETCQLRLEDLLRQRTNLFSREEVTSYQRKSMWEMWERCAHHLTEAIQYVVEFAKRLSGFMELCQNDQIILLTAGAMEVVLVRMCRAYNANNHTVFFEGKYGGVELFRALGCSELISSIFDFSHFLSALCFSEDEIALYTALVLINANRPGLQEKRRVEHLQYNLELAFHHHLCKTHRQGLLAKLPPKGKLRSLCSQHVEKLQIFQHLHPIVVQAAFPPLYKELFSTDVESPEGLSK
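Stable Schneider cell line, Gal4 DNA-binding domain fused to ROR gamma, UAS-luciferase. Cmpd 1 hr RT → CuSO4 700 uM final → 20 hr RT → luciferase reagent 10 min → luminescence.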
ELG1 DNA repair: blocks ELG1-dependent DNA repair in HEK293T cells; HEK293T ELG1-luciferase reporter, luminescence, 16 h; DNA damage induced by 5-fluorouridine; Potency, µM (series often up to 46.1 µM), most hits filed as inhibitors; 2.3% of 330,000 active; also: nearly all actives have a fitted effect of over 55% in size
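DMSO vehicle served as the neutral condition. Each well held 2,000 cells given 5-fluorouridine plus compound; after 16 hr at 37 °C/5% CO2, ONE-Glo was added and luciferase measured 30 min later.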
VP16 counter: counter-screen for ROR gamma inhibitors: Gal4-VP16 reporter; Drosophila S2 Gal4-VP16 UAS-luciferase, luminescence, 20 h; Potency, µM (doses to about 53.6 µM), hits mostly inhibitors; 3.5% of 310,000 active; AID 2546;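 also: Gal4-VP16 expression switched on by copper sulfate through the metallothionein promoter; nearly all actives have a fitted effect of over 50% in size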
Each line names hits and unclear results; the compound was inactive in the other large screens; ! = a repeat was not active. Calls follow the shape of the dose curve; as a rule, active = well fitted curve in the direction sought with a large enough effect; inconclusive = small, poorly fitted or top-dose-only effect, or another doubt; inactive = no such curve, though single readings can be large; an effect the other way counts as inactive or inconclusive.

C#CCN[C@H](C)Cc1ccccc1	SW480 rerep 3.2µM, MCF10A rerep inconclusive (no result: RORgamma inh, VP16 counter)
COC(=O)c1c(N)n(Cc2ccc(OC)cc2)c2nc3ccccc3nc12	SW480 rerep inconclusive, ELG1 DNA repair inconclusive, VP16 counter inconclusive
Cc1cc(C)nc(/N=C/c2c(O)n(C)c(=O)n(C)c2=O)n1	VP16 counter inconclusive (no result: SW480 rerep, MCF10A rerep)
CCCNC(=O)c1c(N)n(Cc2ccc3c(c2)OCO3)c2nc3ccccc3nc12	SW480 rerep 3.3µM, MCF10A rerep 0.65µM, ELG1 DNA repair inconclusive
[Hg+][c]1ccccc1	SW480 rerep 11µM, RORgamma inh inconclusive, VP16 counter 2.8µM (no result: ELG1 DNA repair)
C=C(C)C1Cc2c(ccc3c2OC2COc4cc(OC)c(OC)cc4C2C3=O)O1 (configuration not stated)	RORgamma inh 0.035µM, VP16 counter inconclusive (no result: SW480 rerep, MCF10A rerep, ELG1 DNA repair)
COc1cc(C2c3cc4c(cc3C(O)[C@H]3COC(=O)C23)OCO4)cc(OC)c1OC (some centres not stated)	RORgamma inh inconclusive (no result: SW480 rerep, MCF10A rerep, ELG1 DNA repair)
CC(=O)CC(c1ccccc1)c1c(O)c2cccc(O)c2oc1=O (configuration not stated)	none (no result: SW480 rerep, MCF10A rerep, ELG1 DNA repair)
CCc1ccc(N2C(=O)NC(=O)/C(=C\c3cccn3CCOc3ccc(C(C)C)cc3)C2=O)cc1	SW480 rerep inconclusive, MCF10A rerep 7.3µM, ELG1 DNA repair inconclusive, VP16 counter 0.4µM
CCOC(=O)C1(CCOc2ccccc2)CCN(C2Cc3ccccc3C2)CC1	MCF10A rerep 9.2µM, ELG1 DNA repair inconclusive
CC[N+](=O)[O-]	none (no result: SW480 rerep, MCF10A rerep, ELG1 DNA repair)
CC(C)CCNC(=O)c1c(N)n(Cc2ccc3c(c2)OCO3)c2nc3ccccc3nc12	SW480 rerep 2.6µM, MCF10A rerep inconclusive, ELG1 DNA repair inconclusive
COc1ccc(-c2nc3ccccc3c(=O)n2-c2ccc(OC)cc2)cc1	none
CC(C)=CCCN1CCC(NC(=O)C(O)(c2ccccc2)C2CCCC2)CC1 (configuration not stated)	none (no result: SW480 rerep, MCF10A rerep, ELG1 DNA repair)
c1ccc(-c2ccccc2)cc1	none (no result: SW480 rerep, MCF10A rerep, ELG1 DNA repair)
C=C1C/C(=C\C)C(=O)O[C@@H]2CCN3CC=C(COC(=O)[C@@]1(C)O)[C@H]23	none (no result: SW480 rerep, MCF10A rerep, ELG1 DNA repair)
CC1=CC[C@@H]2[C@@H](C1)c1c(O)cc(CC#CCCCNS(C)(=O)=O)cc1OC2(C)C	VP16 counter inconclusive (no result: SW480 rerep, MCF10A rerep, ELG1 DNA repair)
CC1Oc2cc3c(-c4c(O)cc(O)c5c(O)c6c(cc45)OC(C)C(C)C6=O)c(O)cc(O)c3c(O)c2C(=O)C1C (configuration not stated)	SW480 rerep 13µM, RORgamma inh 4µM, ELG1 DNA repair 6.5µM, VP16 counter inconclusive
O=C(Oc1ccccc1)N1CCC2(CCN(Cc3ccccc3)CC2)CC1	none (no result: SW480 rerep, MCF10A rerep, ELG1 DNA repair)
ClCC(Cl)CCl	none (no result: SW480 rerep, MCF10A rerep, ELG1 DNA repair)
NCCNC[C@@H](N)CCCN=C(N)N[N+](=O)[O-]	none (no result: SW480 rerep, MCF10A rerep, ELG1 DNA repair)
CC(C)CCNC(=O)CNC(=O)[C@@H](C)NC(=O)[C@@H](N)Cc1ccc(O)cc1	none (no result: SW480 rerep, MCF10A rerep, ELG1 DNA repair)
CNCC[C@H](Oc1cccc2ccccc12)c1cccs1	SW480 rerep 13µM (no result: ELG1 DNA repair)
CN1C[C@H](CNC(=O)OCc2ccccc2)C[C@@H]2c3cccc4c3c(cn4C)C[C@H]21	SW480 rerep 23µM, MCF10A rerep 23µM, RORgamma inh 22µM!
Clc1ccc(-c2nc3ccc(Cl)cn3c2CN2CCCCC2)cc1	MCF10A rerep inconclusive, RORgamma inh 5µM, ELG1 DNA repair inconclusive
O=C(CN1CCCCC1)NNC(=O)c1cccc(Br)c1	none
C=CCN1C(=O)NC(=O)/C(=C/C=C/c2ccccc2)C1=O	SW480 rerep inconclusive, MCF10A rerep inconclusive, RORgamma inh inconclusive, ELG1 DNA repair inconclusive
Cc1nccn1-c1c([N+](=O)[O-])c(=O)n(C)c2ccccc12	MCF10A rerep 10µM
COc1ccc(C=O)cc1OC	none (no result: SW480 rerep, MCF10A rerep, ELG1 DNA repair)
COc1ccc(C(=O)C2CCCN(C3CSCCSC3)C2)c(C)c1 (configuration not stated)	MCF10A rerep inconclusive, RORgamma inh 10µM, ELG1 DNA repair inconclusive
O=C1NC(=O)N(Cc2ccco2)C(=O)/C1=C/C=C/c1ccco1	SW480 rerep inconclusive, MCF10A rerep 18µM, ELG1 DNA repair inconclusive
O=C1NC(=O)N(Cc2ccccc2)C(=O)/C1=C/c1cnc(-c2ccccc2)nc1	none
CN(C)c1ccc(/C=C2\CCCN=C2c2cccnc2)cc1	none (no result: SW480 rerep, MCF10A rerep, ELG1 DNA repair)
CC(C)OC(=O)c1c(N)n(Cc2ccco2)c2nc3ccccc3nc12	none
O=C1NC(=O)N(Cc2ccccc2)C(=O)/C1=C\C=C\c1ccco1	MCF10A rerep 12µM, RORgamma inh inconclusive, ELG1 DNA repair inconclusive
Clc1cc(Cl)c(Cl)c(Cl)c1	none (no result: SW480 rerep, MCF10A rerep, ELG1 DNA repair)
CC1(C)OC(c2ccccc2)=C/C(=C/C=C2C(=O)NC(=O)NC2=O)O1	SW480 rerep 18µM, MCF10A rerep 18µM, ELG1 DNA repair inconclusive
CC(=O)Oc1ccc(Cl)c2cccnc12	RORgamma inh 0.56µM, VP16 counter 0.71µM (no result: SW480 rerep, MCF10A rerep, ELG1 DNA repair)
O=C(CCCc1nc(-c2ccc(Cl)cc2)no1)NCC1CCCO1 (configuration not stated)	VP16 counter 13µM
O=C1NC(=O)N(CCc2ccc(F)cc2)C(=O)/C1=C\C=C\c1ccccc1	MCF10A rerep 4.1µM, ELG1 DNA repair inconclusive
COc1ccc(S(=O)(=O)Nc2cc([N+](=O)[O-])ccc2OC)cc1	SW480 rerep inconclusive, MCF10A rerep inconclusive, ELG1 DNA repair inconclusive
CC(C)CON=O	none (no result: SW480 rerep, MCF10A rerep, ELG1 DNA repair)
CN(Cc1ccc(OC(F)F)cc1)Cc1nc2c(Br)cc(Br)cc2c(=O)[nH]1	SW480 rerep inconclusive, RORgamma inh 3.2µM, ELG1 DNA repair inconclusive, VP16 counter 13µM
S=C1Nc2ccccc2Sc2ccccc21	MCF10A rerep inconclusive, RORgamma inh 2µM, ELG1 DNA repair inconclusive, VP16 counter 5µM
COc1ccc(OC)c([C@H](O)[C@H](C)N)c1	none (no result: SW480 rerep, MCF10A rerep, ELG1 DNA repair)
O=P(O)(O)c1ccccc1OCCOCCOCCOCCOc1ccccc1P(=O)(O)O	ELG1 DNA repair inconclusive
Cc1ccc(-n2sc3ccccc3c2=O)cc1	SW480 rerep inconclusive, MCF10A rerep inconclusive, RORgamma inh 5µM, ELG1 DNA repair inconclusive, VP16 counter 1.6µM
Cc1cc(C(=O)CN2C(=O)c3ccccc3C2=O)c(C)n1C1CC1	ELG1 DNA repair inconclusive, VP16 counter 16µM
Cc1nc2ccccc2c(=O)n1-c1ccccc1[N+](=O)[O-]	none
COc1ccc(NC(=O)C(=O)NNC(=O)C(C)Oc2ccc(Cl)cc2Cl)cc1 (configuration not stated)	SW480 rerep inconclusive, MCF10A rerep inconclusive, RORgamma inh 5µM, VP16 counter inconclusive
